From PubChem BioAssay
Active and inactive are the calls of the source.

What was measured:
[1] = test system: Plasmodium falciparum Sir2 (PF13_0152, Sir2A); assay: Plasmodium falciparum Sir2A binding compounds – biochemical, small-molecule microarray, 635 nm fluorescence, primary screen (AID 1098); conditions: fluorescence 635 nm, higher = more signal;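 note: score merges spot fluorescence intensity with its signal-to-noise ratio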
[2] = probe aDKK1 binding to arrayed compounds – biochemical, biotinylated probe, 635/667 nm fluorescence, primary screen (AID 1099); conditions: small-molecule microarray, higher = more signal;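 note: score merges 667nm spot fluorescence with signal to noise across triplicate slides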
[3] = probe aCHRDL2 binding to arrayed compounds – biochemical, biotinylated probe, 635/667 nm fluorescence, primary screen (AID 1100); conditions: small-molecule microarray, higher = more signal
[4] = change in splice reporter luminescence, either direction, cell-based, HEK293, spliceosome inhibition project, primary screen (AID 1101); conditions: HEK293 splicing luciferase reporter, 24 h, higher = more signal, called active from +8 up or from −8 down;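 note: HEK293 cells carrying a splicing-competent luciferase reporter gene; test concentration not given here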
[5] = molecular target: Fibroblast growth factor 10 (Homo sapiens) (UniProt O15520); assay: compounds binding fibroblast growth factor 10 – biochemical, small-molecule microarray, 635 nm fluorescence, primary screen (AID 1102); conditions: FGF10 binding, fluorescence 635 nm, higher = more signal
Fibroblast growth factor 10 (Homo sapiens), sequence (O15520 whole entry, looked up): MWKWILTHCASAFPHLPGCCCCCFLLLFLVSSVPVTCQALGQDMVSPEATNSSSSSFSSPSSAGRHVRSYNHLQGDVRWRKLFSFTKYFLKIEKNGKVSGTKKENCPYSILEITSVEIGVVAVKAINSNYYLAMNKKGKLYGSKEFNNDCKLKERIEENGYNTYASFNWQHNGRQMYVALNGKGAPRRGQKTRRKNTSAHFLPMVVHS

[6] = test system: glycogen synthase kinase-3 (GSK3A per assay name; protocol says GSK3B); assay: compounds binding glycogen synthase kinase-3 – biochemical, small-molecule microarray, 635 nm fluorescence, GSK3A, primary screen (AID 1103); conditions: fluorescence 635 nm, higher = more signal; note: the record names both GSK3A and GSK3B
[7] = molecular target: Epidermal growth factor receptor (Homo sapiens) (UniProt P00533); assay: compounds binding epidermal growth factor receptor – biochemical, small-molecule microarray, 635 nm fluorescence, primary screen (AID 1104); conditions: EGFR binding, higher = more signal;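 note: score merges 667 nm emission intensity with spot signal to noise over triplicate slides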
Epidermal growth factor receptor (Homo sapiens), sequence (P00533 whole entry, looked up): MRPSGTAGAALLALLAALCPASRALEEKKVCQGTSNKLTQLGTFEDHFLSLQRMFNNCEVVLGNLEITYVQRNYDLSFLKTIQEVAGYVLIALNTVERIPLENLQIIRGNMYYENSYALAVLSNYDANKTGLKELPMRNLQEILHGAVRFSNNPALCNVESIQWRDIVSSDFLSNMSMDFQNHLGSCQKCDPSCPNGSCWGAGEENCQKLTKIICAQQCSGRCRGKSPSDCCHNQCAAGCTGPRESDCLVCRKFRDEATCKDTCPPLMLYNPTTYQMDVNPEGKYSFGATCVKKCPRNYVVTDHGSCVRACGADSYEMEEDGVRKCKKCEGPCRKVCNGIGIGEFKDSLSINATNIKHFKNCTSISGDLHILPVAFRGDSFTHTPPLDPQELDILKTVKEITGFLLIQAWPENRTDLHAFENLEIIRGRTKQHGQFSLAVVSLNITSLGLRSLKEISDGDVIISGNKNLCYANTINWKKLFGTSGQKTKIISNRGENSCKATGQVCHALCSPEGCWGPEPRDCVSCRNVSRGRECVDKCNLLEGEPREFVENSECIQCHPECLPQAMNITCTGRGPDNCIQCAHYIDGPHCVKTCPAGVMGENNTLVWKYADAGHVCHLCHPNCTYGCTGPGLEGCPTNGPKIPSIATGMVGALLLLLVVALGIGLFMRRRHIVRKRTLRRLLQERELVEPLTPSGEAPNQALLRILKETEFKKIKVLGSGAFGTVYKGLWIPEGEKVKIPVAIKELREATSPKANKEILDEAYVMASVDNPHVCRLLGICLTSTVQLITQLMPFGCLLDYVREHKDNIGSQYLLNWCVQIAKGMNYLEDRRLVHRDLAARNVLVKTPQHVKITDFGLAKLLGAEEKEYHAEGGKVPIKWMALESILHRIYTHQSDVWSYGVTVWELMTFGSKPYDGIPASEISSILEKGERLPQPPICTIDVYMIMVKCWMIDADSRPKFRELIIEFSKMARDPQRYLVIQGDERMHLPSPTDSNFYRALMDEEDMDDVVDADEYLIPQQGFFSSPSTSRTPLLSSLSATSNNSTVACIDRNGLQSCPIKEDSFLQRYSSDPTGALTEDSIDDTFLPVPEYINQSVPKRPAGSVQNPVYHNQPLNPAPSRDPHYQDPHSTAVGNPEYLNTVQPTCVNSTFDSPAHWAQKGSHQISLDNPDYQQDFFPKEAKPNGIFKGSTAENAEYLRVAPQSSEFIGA

[8] = molecular target: Follistatin-related protein 3 (Homo sapiens) (UniProt O95633); assay: compounds binding follistatin-related protein 3 – biochemical, small-molecule microarray, 635 nm fluorescence, primary screen (AID 1105); conditions: FSTL3 binding, higher = more signal;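 note: score merges emission near 667 nm and signal to noise per printed spot across three slides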
Follistatin-related protein 3 (Homo sapiens), sequence (O95633 whole entry, looked up): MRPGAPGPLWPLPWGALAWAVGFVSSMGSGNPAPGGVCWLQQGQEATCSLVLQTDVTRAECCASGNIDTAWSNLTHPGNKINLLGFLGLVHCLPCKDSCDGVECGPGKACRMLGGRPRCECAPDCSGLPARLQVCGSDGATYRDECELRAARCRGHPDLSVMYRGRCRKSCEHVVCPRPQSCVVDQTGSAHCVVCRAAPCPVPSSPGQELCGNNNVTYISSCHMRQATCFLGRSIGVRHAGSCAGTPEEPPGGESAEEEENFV

[9] = molecular target: Dickkopf-related protein 1 (Homo sapiens) (UniProt O94907); assay: small molecules binding DKK1 protein – biochemical, small-molecule microarray, 635 nm fluorescence scan, primary screen (AID 1106); conditions: higher = more signal;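 note: score merges emission near 667 nm with signal to noise over three replicate slides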
Dickkopf-related protein 1 (Homo sapiens), sequence (O94907 whole entry, looked up): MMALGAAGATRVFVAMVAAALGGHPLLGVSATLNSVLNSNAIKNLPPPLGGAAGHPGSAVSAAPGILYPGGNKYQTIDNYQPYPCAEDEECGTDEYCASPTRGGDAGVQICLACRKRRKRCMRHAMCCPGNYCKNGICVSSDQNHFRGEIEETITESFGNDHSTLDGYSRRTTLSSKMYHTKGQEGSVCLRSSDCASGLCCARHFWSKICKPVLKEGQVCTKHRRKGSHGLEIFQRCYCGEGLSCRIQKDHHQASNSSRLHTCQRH

[10] = test system: Inhibin beta A chain (activin A); assay: small molecules binding activin A – biochemical, small-molecule microarray, 635 nm fluorescence scan, primary screen (AID 1107); conditions: INHBA, higher = more signal;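 note: mouse activin A protein probed at 4.33 µg/mL on printed slides; score merges bound-protein fluorescence near 667 nm with spot signal-to-noise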
[11] = test system: Human papillomavirus type 1a protein E7 (residues 44-93); assay: small molecules binding HPV E7 44-93 – biochemical, small-molecule microarray, residues 44-93, 635 nm fluorescence, primary screen (AID 1108); conditions: fluorescence 635 nm, higher = more signal;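 note: E7 fragment applied at 1 µg/mL in TBST for 1 h at 4 C; score combines spot fluorescence with its signal to noise ratio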
[12] = hepatitis C replication reporter changes, two-sided – Huh7 cells, luciferase reporter, HCV replication inhibitor project, primary screen (AID 1109); conditions: Huh7 HCV replicon luciferase reporter, 48 h; higher = more signal;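 note: huh7 hepatoma cells harbouring a luciferase neomycin HCV replicon reporter; luciferase luminescence as measure of HCV replicon replication; test concentration not given here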
[13] = molecular target: Left-right determination factor 2 (Homo sapiens) (UniProt O00292); assay: small molecules binding LEFTY2 protein – biochemical, small-molecule microarray, 635 nm fluorescence scan, primary screen (AID 1110); conditions: higher = more signal
Left-right determination factor 2 (Homo sapiens), sequence (O00292 whole entry, looked up): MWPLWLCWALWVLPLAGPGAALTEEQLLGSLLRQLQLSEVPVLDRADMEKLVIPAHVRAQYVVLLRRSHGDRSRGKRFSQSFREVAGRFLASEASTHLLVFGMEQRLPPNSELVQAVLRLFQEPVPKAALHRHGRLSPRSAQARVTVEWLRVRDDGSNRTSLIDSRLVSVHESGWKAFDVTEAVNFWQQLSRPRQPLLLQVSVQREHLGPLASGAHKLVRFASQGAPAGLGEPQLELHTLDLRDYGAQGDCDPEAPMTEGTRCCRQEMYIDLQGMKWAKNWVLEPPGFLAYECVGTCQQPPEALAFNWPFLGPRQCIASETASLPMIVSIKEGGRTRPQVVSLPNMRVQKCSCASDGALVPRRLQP

[14] = molecular target: Calmodulin-1 (Homo sapiens) (UniProt P0DP23); assay: small molecules binding calmodulin-1 with EGTA – biochemical, small-molecule microarray, Cy5-labelled CALM1, profiling panel (AID 1111); conditions: Cy5-CALM1 binding fluorescence, higher = more signal;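 note: labelled calmodulin applied in Tris saline Tween buffer holding calcium plus EGTA and DTT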
[15] = molecular target: Calmodulin-1 (Homo sapiens) (UniProt P0DP23); assay: small molecules binding Ca-loaded calmodulin-1 – biochemical, small-molecule microarray, Cy5-labelled CALM1, plus calcium, artefact control for SMM control-protein annotation, profiling panel (AID 1112); conditions: Cy5-CALM1 binding fluorescence, higher = more signal;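 note: score merges spot fluorescence with signal to noise from triplicate slides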
[16] = probe aWnt5a binding to arrayed compounds – biochemical, biotinylated probe, 635/667 nm fluorescence, primary screen (AID 1113); conditions: small-molecule microarray, higher = more signal;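 note: score merges 667 nm fluorescence intensity with signal-to-noise per printed feature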
[17] = probe aShh binding to arrayed compounds – biochemical, biotinylated probe, 635/667 nm fluorescence, primary screen (AID 1114); conditions: small-molecule microarray, higher = more signal;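 note: probe is biotin-labelled aShh protein from a stem cell growth factor screen; measures binding of labelled protein to compounds printed on the slide; score merges feature fluorescence at 667 nm with signal-to-noise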
[18] = probe aNog binding to arrayed compounds – biochemical, biotinylated probe, 635/667 nm fluorescence, primary screen (AID 1115); conditions: small-molecule microarray, higher = more signal;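 note: probe is biotinylated aNog protein used at 0.15 µg/mL for 1 h at 4 C; z-score combines 667 nm fluorescence of each spot with its signal to noise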
[19] = molecular target: Torsin-1A-interacting protein 1 (Homo sapiens) (UniProt Q5JTV8); assay: compound microarray binding of lysate hLAP1 – cell lysate, small-molecule microarray, COS7 lysate, 635/667 nm fluorescence, primary screen (AID 1116); conditions: 635 nm fluorescence, higher = more signal
Torsin-1A-interacting protein 1 (Homo sapiens), sequence (Q5JTV8 whole entry, looked up): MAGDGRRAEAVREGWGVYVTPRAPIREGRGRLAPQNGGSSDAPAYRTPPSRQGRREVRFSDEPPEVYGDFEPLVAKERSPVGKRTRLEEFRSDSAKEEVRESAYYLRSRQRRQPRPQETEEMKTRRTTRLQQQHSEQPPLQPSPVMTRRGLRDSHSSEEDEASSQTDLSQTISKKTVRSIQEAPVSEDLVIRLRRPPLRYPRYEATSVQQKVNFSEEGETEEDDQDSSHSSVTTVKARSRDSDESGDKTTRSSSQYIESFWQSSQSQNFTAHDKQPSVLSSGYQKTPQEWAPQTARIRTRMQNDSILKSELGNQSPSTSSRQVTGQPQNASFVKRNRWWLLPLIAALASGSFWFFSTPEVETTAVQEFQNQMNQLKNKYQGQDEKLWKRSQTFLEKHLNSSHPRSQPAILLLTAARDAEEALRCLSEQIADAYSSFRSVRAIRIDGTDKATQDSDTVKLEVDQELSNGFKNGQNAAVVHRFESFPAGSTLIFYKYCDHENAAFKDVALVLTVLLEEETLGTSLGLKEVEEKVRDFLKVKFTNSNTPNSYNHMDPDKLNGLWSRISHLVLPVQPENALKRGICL

[20] = molecular target: Alpha-bungarotoxin (Bungarus multicinctus) (UniProt P60615); assay: compounds binding labelled alpha-BTX control protein – biochemical, small-molecule microarray, Alexa647 label, 635/667 nm fluorescence, artefact control for SMM control protein annotation, profiling panel (AID 1117); conditions: alpha-BTX-A647 binding fluorescence, higher = more signal
Alpha-bungarotoxin (Bungarus multicinctus), sequence (P60615 whole entry, looked up): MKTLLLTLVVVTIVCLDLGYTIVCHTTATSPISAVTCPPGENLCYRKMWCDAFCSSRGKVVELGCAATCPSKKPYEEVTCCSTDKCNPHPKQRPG

SMILES	composite z-score [1]	composite z-score [2]	composite z-score [3]	z-score [4]	composite z-score [5]	composite z-score [6]	composite z-score [7]	composite z-score [8]	composite z-score [9]	composite z-score [10]	composite z-score [11]	z-score [12]	composite z-score [13]	composite z-score [14]	composite z-score [15]	composite z-score [16]	composite z-score [17]	composite z-score [18]	composite z-score [19]	composite z-score [20]
CCCCC(O)C1C=CC2C(=O)N(c3ccccc3)C(=O)C2N1Nc1ccccc1F (stereo not given)	1.24	1.4	1.17	0.826 (inactive)	0.857	0.827	-0.374	0.443	-0.683	0.834	0.392	-0.472	0.22	1.48	-0.124	0.241	0.261	1.87	1.21	3.13
O=C1C2C=CC(C(O)c3ccc(F)cc3)N(Nc3ccccc3F)C2C(=O)N1c1ccccc1 (stereo not given)	1.47	0.131	0.996	1.34 (inactive)	0.678	-0.412	-0.609	0.396	-0.868	0.503	1.18	0.912	-0.952	1.23	0.367	-0.001	-0.0441	1.34	0.694	0.394
COc1ccc(C(O)C2C=CC3C(=O)N(c4ccccc4)C(=O)C3N2Nc2ccc(C(C)C)cc2)cc1OCc1ccccc1 (stereo not given)	1.5	1.17	1.27	-0.00529 (inactive)	0.889	1.27	0.207	1.29	-0.213	0.521	0.473	-0.264	0.346	2.13	0.682	0.145	-0.0375	0.299	0.598	2.07
O=C1OCCC/C=C\[C@H]2OC34C=CCN(CCN5CCOCC5)C(=O)[C@H]3N(CCCO)C(=O)[C@@H]4C12 (stereo not given in full)	1.37	-0.199	0.0663	0.106 (inactive)	0.0487	-0.0632	-0.708	-0.621	-0.298	0.576	-0.941	-0.61	-0.27	-1.01	-0.147	-0.18	-0.26	-0.23	1.05	1.19
C=CCOC(=O)[C@H]1[C@@H]2C(=O)O[C@@H](c3ccccc3)[C@@H](c3ccccc3)N2[C@@H](c2ccc(OCCOC(=O)[C@H]3C[C@H]4C(=O)N5CCC[C@H]5C(=O)N4[C@H]3c3ccc(O)cc3)cc2)[C@]12C(=O)Nc1ccccc12	1.54	-0.202	0.106	0.994 (inactive)	1.47	1.36	0.999	1.39	1.81	0.39	1.45	-1.93	1.42	0.959	-0.0987	0.0354	0.147	-0.21	1.5	0.588
O=C1c2ccccc2[C@](Cc2ccccc2I)(C(=O)NC2CC2)[C@H](c2ccc(CO)cc2)N1C1CCCCC1	1.19	-0.809	-0.589	-0.578 (inactive)	0.724	1.33	0.543	1.05	0.529	0.435	1.46	-1.62	0.272	0.675	0.0028	-0.176	-0.421	-0.0067	0.547	1.38
COc1ccc(CCNC(=O)[C@@]2(C)c3ccccc3C(=O)N(Cc3cc(F)cc(C(F)(F)F)c3)[C@H]2c2ccc(CO)cc2)cc1	1.59	0.362	0.875	-1.23 (inactive)	0.512	-0.596	-0.244	-0.972	-0.434	-0.0094	0.0404	-0.928	-0.454	0.123	-0.183	-0.0944	-0.0849	0.549	-0.152	-0.838
COC(=O)[C@@]1(Cc2ccc(OC)cc2)[C@H]2c3cc(C(=O)N4CCCC4)n(Cc4ccccc4)c3C[C@H]2CN1C(=O)c1ccccc1	0.93	2.64	1.31	-1.16 (inactive)	1.31	0.472	0.801	0.413	-0.505	0.651	1.16	-1.76	0.117	2.3	0.817	1.29	2.49	2.87	0.0976	0.75
CC(C)(C)OC(=O)CC[C@]1(C(=O)O)N=C(c2ccc(OCCCO)cc2)O[C@H]1c1ccccc1N=[N+]=[N-]	1.34	1.75	1.11	0.115 (inactive)	0.443	0.581	-0.143	0.4	0.0608	0.977	0.148	2.27	0.101	1.84	0.465	0.38	0.699	2.34	1.41	1.42
O=C(C1N=C(c2ccc(OCCCO)cc2)N(c2ccccc2)O1)N1CCOCC1 (stereo not given)	0.298	0.56	0.538	-0.799 (inactive)	1.46	1.3	0.0096	0.695	0.858	0.315	1.37	-2.11	0.677	1.29	0.335	-0.0445	0.465	-0.492	0.832	1.12
O=C1OCC=C[C@H]2OC34C=CCN(c5ccc6ccccc6c5)C(=O)[C@H]3N(CCCCCCO)C(=O)[C@@H]4[C@@H]12 (stereo not given in full)	1.66	-0.117	0.817	-0.076 (inactive)	-0.821	-1.12	-1.79	-1.69	-0.854	0.0633	-0.925	0.699	-1.06	-0.327	0.132	-0.152	0.0121	0.509	1.09	-1.01
